# Source: PubChem BioAssay AID463173 (ICCB-Longwood Screening Facility, Harvard Medical School, 2010)
# Hit rate of the full screen: of about 52,000 compounds, about 4,300 (8.3%) were called active. The full list was thinned out, with actives kept by preference. A number with no mark means an inactive call. Cut-off read from the data, not from the text of the source: active = survival mostly below about 52% (no sharp cut-off); inactive = mostly above about 56%.
# Test system: DeltatarO mutant
# Test: growth inhibition of S. aureus wild type versus tarO mutant, primary screen, teichoic acid synthesis inhibitors, RN4220, OD600 (AID 463173)
# Details: OD600, 18 h, hits give low values, screened at 18.75 µg/mL (by protocol)
row,Compound,survival
1,Clc1cccc(-n2ncc3c(NCCc4ccccc4)ncnc32)c1,94%
2,O=c1[nH]cnc2nc3c4ccccc4c4ccccc4c3nc12,74%
3,Cc1ccccc1N(C)S(=O)(=O)c1nnc(NC(=O)c2ccco2)s1,94%
4,CC(=O)N1CCc2c(sc3c2c(=O)n(-c2ccccc2)c(=O)n3CC(=O)Nc2ccccc2)C1,91%
5,Cc1ccc(CCNC(=O)c2nn(C)c3c2CSc2ccccc2-3)cc1,82%
6,CCc1cccc(C)c1NC(=O)CSc1nc2ccccc2nc1N1CCOCC1,81%
7,CC(C)Oc1ccc(CNC(=O)CCCn2c(=O)c3cccn3c3ccccc32)cc1,45% (active)
8,CC(C)(C)OC(=O)N1CCC(c2c(C(=O)NC3CCCCC3)cnn2-c2ccc(F)cc2F)CC1,76%
9,COCCCNC(=O)c1ccc(Cn2c(=O)c3ccccc3n(Cc3c(C)cc(C)cc3C)c2=O)cc1,107%
10,N#Cc1c(NC(=O)c2cccs2)sc2c1CCCCC2,87%
11,CC(=O)c1ccc(NC(=O)c2nc3ccccc3n(C)c2=O)cc1,80%
12,CCOC(=O)C1=C(CS(=O)(=O)c2ccc(Br)cc2)NC(=O)NC1c1ccccc1 (stereo not given),80%
13,CCOC(=O)c1c(S(=O)(=O)NCC(=O)N2CCN(c3cc(C)ccc3C)CC2)c(C)n(C)c1C,71%
14,COc1ccc(NC(=O)CN(c2cc(C)cc(C)c2)S(=O)(=O)c2c(C)noc2C)cc1Cl,91%
15,CCOc1ccc(S(=O)(=O)N(CC(=O)Nc2ccc3c(c2)OCO3)c2ccccc2)cc1,72%
16,COc1cc(C(=O)Nc2ccc(Cl)c(-c3nc4ncccc4o3)c2)cc(OC)c1OC,123%
17,CCOc1ccc(NC(=O)c2cc3cc4cc(OC)ccc4nc3s2)cc1,82%
18,COc1ccc(Cn2c(SCC(=O)NCc3ccccc3)nc3ccccc32)cc1,117%
19,Cc1ccc(Cl)cc1NC(=O)Cn1cc2c(n1)CCCCC2,68%
20,Cc1ccc(C)c(N2CCN(c3nc4ccc(C)cc4nc3-n3nc(C)cc3C)CC2)c1,102%

row,Compound,survival
1,Cc1nc(-n2nc(C)c(CCC(C)C)c2C)sc1C(=O)Nc1cccc(Cl)c1,122%
2,CCc1ccc(CNC(=O)c2ccc(Cn3c(=O)c4cccn4c4cccnc43)cc2)cc1,67%
3,Cc1c(Cl)ccc2sc(NC(=O)c3ccc(S(=O)(=O)N4CCCc5ccccc54)cc3)nc12,55%
4,CN(C)c1ccc(CNC(=O)c2cnc3sc(N4CCOCC4)nn3c2=O)cc1,85%
5,COc1cc(NS(=O)(=O)c2cc(Br)cc3c2N(C(C)=O)C(C)C3)cc(OC)c1 (stereo not given),20% (active)
6,CC(=O)Nc1ccc(N(C(=O)Cn2nnc3ccccc32)C(C(=O)NCc2ccccc2)c2ccc(C)cc2)cc1 (stereo not given),38% (active)
7,COc1ccc(Cl)cc1-n1nnc(-c2nsc(NC(=O)c3ccccc3Cl)n2)c1C,23% (active)
8,CC1CCN(c2oc(-c3ccc(COc4ccccc4)o3)nc2C#N)CC1,51%
9,Cc1ccc(Cn2ccnc2SCC(=O)Nc2ccc3c(c2)OCO3)cc1,92%
10,CCC(C)NC(=O)c1sc2nc(C)c(C(=O)Nc3ccc(C)cc3C)c(-c3ccc(NC(C)=O)cc3)c2c1N (stereo not given),88%
11,CCCCC(=O)Nc1cc(-c2cn3cccnc3n2)ccc1C,102%
12,Cc1ccc(Cl)cc1N1CCN(CCCNC(=O)c2ccc3nc(N4CCCCC4)sc3c2)CC1,77%
13,COc1ccccc1N(CC(=O)N1CCC(C)CC1)S(=O)(=O)c1ccc(C)cc1,134%
14,Cc1ccc(/C=C/C(=O)Nc2ccc3nc(N4CCC(C)CC4)cc(C)c3c2)cc1,122%
15,Cc1ccccc1Nc1c(-c2c(F)cccc2Cl)nc2ccc(Br)cn12,69%
16,Cc1ccc(-n2nnnc2SCC(=O)NCCc2ccccc2)cc1C,42% (active)
17,COc1ccc(CNC(=O)c2cc3c(=O)n4cccc(C)c4nc3s2)cc1,68%
18,CC(C)c1ccc2c(c1)-c1ccccc1S(=O)(=O)N2CC(=O)N1CCCCC1,85%
19,CN(Cc1ccccc1)C(=O)CSc1c2c(nc3ccc(Cl)cc13)CCCC2,0% (active)
20,Cc1cccc(CC(=O)Nc2cccc(-c3nc4cccnc4s3)c2)c1,93%

row,Compound,survival
1,O=C(C1CC(c2ccccc2O)=NO1)N1CCCC1 (stereo not given),91%
2,S=C(NCc1ccc2c(c1)OCO2)Nc1ccccc1,97%
3,CCc1ccccc1NC(=O)C(Cc1cccc(OC)c1)c1nn[nH]n1 (stereo not given),54%
4,CCCCN1C(=O)c2[nH]nc(-c3ccccc3O)c2C1c1ccc(OCc2ccccc2)c(OC)c1 (stereo not given),35% (active)
5,Cc1c(C(=O)N(Cc2cccc(Cl)c2)Cc2ccco2)oc2ccccc12,40% (active)
6,Cc1c(CCNC(=O)c2ccc(Br)o2)sc2nc(-c3ccc(Cl)cc3)nn12,75%
7,O=C1C(=O)N(C2CCN(C(=O)c3ccccc3Cl)CC2)CCN1Cc1ccc(F)cc1,67%
8,COc1ccc(OC)c(C2CC(=O)Nc3c2c(=O)[nH]c2nc4ccccc4n32)c1 (stereo not given),164%
9,Cc1nn(-c2ccccc2)c2c1N(CC(=O)N1CCN(c3ccc(F)cc3)CC1)C(=O)CS2,81%
10,Cc1ccc(-c2cc(C(=O)O)n(Cc3ccccc3)n2)cc1,67%
11,COc1ccc(C(=O)OCc2cc(=O)n3nc(-c4cccs4)sc3n2)cc1,60%
12,CCOc1ccc(CNCc2c(C(=O)O)n(Cc3ccc(C)cc3)c3cc(C)ccc23)cc1,12% (active)
13,Cc1cc(C)c2nc(NCCNC(=O)C3CCCCC3)c(C#N)cc2c1,93%
14,CCN1CCN(CCCNC(=O)Cn2nc(C)n3c(cc4cc(C)ccc43)c2=O)CC1,98%
15,CC(CNc1nc2ccccc2c2nc(-c3ccccc3)nn12)c1ccccc1 (stereo not given),121%
16,CCCc1nnc(NC(=O)c2cc(=O)c3cc(C)c(C)cc3o2)s1,35% (active)
17,CN(CC(=O)Nc1cccc(C#N)c1)S(=O)(=O)c1cc2c(cc1Cl)NC(=O)CO2,109%
18,CCN(CC)S(=O)(=O)c1nnc(NC(=O)COc2cccc(C)c2)s1,94%
19,Cc1nn(CC(=O)Nc2ccc(OC(F)(F)F)cc2)c(=O)c2c(C)n(-c3ccc(Cl)cc3)nc12,25% (active)
20,Cc1nn(Cc2ccc(Cl)c(Cl)c2)c(C)c1NC(=O)c1noc2c1CCc1ccccc1-2,46% (active)
